# Experimental data: PMC7862700, “An all-to-all approach to the identification of sequence-specific readers for epigenetic DNA modifications on cytosine”
# Legend:
# Assay in all cases: DAPPL (digital affinity profiling via proximity ligation, sequencing); 10 mM Tris-HCl pH 7.5, 50 mM NaCl, 1 mM DTT, 4% glycerol, room temperature, 30 min; GST-TFs on glutathione beads, 16-mer random dsDNA library, 0.1% formaldehyde crosslink after washing; high values mean tight binding
# Details in all cases: protein: recombinant; tags: N-terminal GST; dsDNA, one strand shown
# ELK1 = target: T1, ELK1 (Homo sapiens, UniProt P19419 1-428)
# T1 sequence: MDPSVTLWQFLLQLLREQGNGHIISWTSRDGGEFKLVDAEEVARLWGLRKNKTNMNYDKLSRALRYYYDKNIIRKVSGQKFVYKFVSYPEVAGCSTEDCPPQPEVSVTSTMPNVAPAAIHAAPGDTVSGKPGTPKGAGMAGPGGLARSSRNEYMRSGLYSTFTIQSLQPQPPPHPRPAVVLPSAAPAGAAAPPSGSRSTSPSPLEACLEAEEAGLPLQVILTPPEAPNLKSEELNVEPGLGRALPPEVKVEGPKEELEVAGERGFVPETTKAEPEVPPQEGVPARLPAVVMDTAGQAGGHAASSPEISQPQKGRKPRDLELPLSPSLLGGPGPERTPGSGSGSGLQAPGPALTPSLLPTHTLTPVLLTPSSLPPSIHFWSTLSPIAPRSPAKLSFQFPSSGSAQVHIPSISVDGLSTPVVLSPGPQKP
# Method in brief: (§1)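 Pools were built from human transcription factors expressed in yeast as GST fusions, captured on glutathione beads and DNA-barcoded, along with a tag-only sample. Incubation with 200 nmole of a 16-mer random double-stranded DNA library lasted 30 min at room temperature in Tris/NaCl/DTT/glycerol buffer, and was followed by washing, 0.1% formaldehyde crosslinking, proximity ligation, PCR amplification and Illumina NextSeq500 sequencing. Binding signal is the quotient of each hexamer's read frequency for a factor and its frequency for the tag-only sample.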
# GABPA = target: T2, GABPA (Homo sapiens, UniProt Q06546 1-454)
# T2 sequence: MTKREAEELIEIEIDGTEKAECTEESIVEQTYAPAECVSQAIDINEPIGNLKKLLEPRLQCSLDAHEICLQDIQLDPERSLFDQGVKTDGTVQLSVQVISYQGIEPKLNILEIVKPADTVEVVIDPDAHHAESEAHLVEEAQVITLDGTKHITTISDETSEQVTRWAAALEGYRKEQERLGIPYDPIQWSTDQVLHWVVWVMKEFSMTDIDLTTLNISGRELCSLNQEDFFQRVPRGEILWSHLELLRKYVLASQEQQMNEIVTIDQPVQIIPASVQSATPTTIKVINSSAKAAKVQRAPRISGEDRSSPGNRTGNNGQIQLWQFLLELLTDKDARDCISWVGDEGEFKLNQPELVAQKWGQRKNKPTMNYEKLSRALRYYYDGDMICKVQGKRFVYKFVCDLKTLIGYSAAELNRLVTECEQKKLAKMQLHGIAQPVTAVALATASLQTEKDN
# Method in brief: as §1
# ERG = target: T3, ERG (Homo sapiens, UniProt P11308 1-479)
# T3 sequence: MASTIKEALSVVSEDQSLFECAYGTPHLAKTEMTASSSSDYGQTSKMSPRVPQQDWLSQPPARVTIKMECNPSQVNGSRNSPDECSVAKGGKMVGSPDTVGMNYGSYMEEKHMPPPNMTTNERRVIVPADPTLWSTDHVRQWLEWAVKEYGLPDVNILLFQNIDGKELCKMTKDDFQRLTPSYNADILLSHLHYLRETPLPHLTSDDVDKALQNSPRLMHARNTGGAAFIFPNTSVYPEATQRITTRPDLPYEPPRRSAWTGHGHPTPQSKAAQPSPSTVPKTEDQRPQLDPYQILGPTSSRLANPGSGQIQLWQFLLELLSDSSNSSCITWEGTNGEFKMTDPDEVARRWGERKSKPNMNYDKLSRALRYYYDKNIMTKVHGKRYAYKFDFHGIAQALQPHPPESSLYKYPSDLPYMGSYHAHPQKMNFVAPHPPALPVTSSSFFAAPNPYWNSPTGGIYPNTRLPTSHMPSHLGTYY
# Method in brief: as §1
# ELF1 = ELF1 (Homo sapiens, UniProt P32519 1-619)
# ELF1, sequence (P32519 whole entry): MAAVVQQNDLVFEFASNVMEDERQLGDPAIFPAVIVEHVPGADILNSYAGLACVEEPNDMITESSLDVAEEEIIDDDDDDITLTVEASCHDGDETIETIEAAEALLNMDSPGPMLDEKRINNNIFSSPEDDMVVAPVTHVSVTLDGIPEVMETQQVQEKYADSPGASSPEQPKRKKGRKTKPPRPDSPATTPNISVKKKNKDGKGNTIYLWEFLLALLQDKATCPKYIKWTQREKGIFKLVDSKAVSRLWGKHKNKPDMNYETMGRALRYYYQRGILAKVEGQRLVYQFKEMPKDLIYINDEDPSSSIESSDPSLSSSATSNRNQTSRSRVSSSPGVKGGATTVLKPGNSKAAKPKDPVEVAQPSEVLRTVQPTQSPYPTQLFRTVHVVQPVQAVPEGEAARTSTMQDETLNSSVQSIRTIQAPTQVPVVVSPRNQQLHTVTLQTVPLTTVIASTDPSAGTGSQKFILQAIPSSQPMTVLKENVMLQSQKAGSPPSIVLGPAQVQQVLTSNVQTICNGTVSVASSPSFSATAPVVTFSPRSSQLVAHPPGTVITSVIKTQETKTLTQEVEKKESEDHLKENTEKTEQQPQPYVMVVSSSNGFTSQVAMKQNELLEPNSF
# Method in brief: as §1
# EHF = target: T4, EHF (Homo sapiens, UniProt Q9NZC4 1-300)
# T4 sequence: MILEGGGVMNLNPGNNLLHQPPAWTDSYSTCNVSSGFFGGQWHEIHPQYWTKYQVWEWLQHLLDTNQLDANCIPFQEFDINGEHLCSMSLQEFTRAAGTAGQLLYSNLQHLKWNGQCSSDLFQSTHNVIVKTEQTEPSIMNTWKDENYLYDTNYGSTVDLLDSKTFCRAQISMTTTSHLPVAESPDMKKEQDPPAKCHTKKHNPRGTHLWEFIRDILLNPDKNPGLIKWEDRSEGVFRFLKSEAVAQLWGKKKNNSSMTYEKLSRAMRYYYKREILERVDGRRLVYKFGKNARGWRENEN
# Method in brief: as §1
# SPI1 = SPI1 (Homo sapiens, UniProt P17947 1-270)
# Method in brief: as §1
# SPIB = SPIB (Homo sapiens, UniProt Q01892 1-262)
# SPIB, sequence (Q01892 whole entry): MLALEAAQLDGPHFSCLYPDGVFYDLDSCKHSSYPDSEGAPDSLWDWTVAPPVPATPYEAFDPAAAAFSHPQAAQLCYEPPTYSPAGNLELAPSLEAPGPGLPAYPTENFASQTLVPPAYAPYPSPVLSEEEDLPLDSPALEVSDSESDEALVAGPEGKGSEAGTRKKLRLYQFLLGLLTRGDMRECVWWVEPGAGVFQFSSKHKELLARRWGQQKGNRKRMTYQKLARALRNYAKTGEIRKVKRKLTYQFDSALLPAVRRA
# Method in brief: as §1
# FEV = target: T5, FEV (Homo sapiens, UniProt Q99581 1-238)
# T5 sequence: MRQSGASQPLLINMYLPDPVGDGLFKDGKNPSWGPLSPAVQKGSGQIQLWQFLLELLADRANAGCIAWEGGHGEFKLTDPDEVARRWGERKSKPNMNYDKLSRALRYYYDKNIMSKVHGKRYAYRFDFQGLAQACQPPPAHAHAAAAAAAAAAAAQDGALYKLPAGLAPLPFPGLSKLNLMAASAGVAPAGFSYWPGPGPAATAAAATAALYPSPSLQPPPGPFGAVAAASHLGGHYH
# Method in brief: as §1
# ETV5 = ETV5 (Homo sapiens, UniProt P41161 1-510)
# ETV5, sequence (P41161 whole entry): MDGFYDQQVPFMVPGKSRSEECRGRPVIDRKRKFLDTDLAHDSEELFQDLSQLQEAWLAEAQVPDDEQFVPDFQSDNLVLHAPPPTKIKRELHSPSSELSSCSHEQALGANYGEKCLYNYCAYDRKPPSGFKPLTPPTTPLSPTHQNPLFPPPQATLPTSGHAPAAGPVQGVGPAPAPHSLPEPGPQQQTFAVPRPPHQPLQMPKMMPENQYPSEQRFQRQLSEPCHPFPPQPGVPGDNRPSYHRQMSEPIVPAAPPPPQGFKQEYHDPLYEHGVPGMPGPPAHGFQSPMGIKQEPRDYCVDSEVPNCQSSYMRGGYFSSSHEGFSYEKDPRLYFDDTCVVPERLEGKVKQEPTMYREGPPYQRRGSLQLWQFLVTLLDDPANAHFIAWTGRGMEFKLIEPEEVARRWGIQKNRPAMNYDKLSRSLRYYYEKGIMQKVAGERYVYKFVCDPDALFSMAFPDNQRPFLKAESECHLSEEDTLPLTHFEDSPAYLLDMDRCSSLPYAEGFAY
# Method in brief: as §1
# ELK4 = target: T6, ELK4 (Homo sapiens, UniProt P28324-2 1-405)
# T6 sequence: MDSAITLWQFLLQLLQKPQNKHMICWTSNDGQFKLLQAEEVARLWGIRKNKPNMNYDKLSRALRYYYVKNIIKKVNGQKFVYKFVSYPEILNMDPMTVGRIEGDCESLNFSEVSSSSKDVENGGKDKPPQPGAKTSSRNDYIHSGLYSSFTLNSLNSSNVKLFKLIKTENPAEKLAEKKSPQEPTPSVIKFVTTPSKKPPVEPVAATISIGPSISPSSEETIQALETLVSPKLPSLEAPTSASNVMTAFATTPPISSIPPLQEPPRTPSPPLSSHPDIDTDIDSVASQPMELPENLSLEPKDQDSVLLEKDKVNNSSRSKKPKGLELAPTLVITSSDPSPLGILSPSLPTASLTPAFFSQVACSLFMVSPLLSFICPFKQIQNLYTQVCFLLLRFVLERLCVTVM
# Method in brief: as §1
# ELF3 = target: T7, ELF3 (Homo sapiens, UniProt P78545 1-371)
# T7 sequence: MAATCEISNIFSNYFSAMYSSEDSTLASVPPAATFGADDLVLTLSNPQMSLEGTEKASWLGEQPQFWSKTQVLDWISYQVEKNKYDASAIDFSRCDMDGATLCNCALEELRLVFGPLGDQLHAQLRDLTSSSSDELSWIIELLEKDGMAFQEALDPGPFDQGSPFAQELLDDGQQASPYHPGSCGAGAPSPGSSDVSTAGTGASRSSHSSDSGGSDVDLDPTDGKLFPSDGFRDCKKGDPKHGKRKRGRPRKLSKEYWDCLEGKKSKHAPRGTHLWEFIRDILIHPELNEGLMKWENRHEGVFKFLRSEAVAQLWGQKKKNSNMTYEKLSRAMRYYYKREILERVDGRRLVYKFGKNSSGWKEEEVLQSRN
# Method in brief: as §1
# ETV1 = ETV1 (Homo sapiens, UniProt P50549 1-477)
# ETV1, sequence (P50549 whole entry): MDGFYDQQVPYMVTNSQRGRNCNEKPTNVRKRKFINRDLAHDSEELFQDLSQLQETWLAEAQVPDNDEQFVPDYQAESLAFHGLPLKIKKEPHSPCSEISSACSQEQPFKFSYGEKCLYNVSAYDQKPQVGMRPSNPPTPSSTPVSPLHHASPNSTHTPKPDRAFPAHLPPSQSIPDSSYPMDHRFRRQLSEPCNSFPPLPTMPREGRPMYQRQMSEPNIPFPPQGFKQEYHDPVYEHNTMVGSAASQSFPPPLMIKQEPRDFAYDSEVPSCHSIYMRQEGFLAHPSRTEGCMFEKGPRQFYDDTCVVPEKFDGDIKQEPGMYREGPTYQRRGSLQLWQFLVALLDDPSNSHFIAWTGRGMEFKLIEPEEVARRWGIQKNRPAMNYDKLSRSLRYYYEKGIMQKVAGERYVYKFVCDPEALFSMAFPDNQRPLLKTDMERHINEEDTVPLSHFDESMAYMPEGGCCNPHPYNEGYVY
# Method in brief: as §1
# ERF = target: T8, ERF (Homo sapiens, UniProt P50548 1-548)
# T8 sequence: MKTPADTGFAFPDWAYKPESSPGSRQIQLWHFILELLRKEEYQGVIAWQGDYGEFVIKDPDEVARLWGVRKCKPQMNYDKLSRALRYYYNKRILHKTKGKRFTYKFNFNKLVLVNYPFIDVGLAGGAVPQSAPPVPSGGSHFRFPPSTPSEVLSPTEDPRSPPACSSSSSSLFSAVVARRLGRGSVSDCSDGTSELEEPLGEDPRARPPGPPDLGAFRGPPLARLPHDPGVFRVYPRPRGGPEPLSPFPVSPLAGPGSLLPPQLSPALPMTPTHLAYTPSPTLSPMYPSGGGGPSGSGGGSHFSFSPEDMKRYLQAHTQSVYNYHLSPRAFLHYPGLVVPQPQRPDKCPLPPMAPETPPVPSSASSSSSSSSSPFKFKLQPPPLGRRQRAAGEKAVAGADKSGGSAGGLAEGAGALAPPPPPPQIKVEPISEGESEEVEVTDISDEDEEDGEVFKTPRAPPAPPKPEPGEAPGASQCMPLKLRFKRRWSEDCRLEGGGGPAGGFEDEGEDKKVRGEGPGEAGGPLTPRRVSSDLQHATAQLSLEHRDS
# Method in brief: as §1
# ETV3L = target: T9, ETV3L (Homo sapiens, UniProt Q6ZN32 1-361)
# T9 sequence: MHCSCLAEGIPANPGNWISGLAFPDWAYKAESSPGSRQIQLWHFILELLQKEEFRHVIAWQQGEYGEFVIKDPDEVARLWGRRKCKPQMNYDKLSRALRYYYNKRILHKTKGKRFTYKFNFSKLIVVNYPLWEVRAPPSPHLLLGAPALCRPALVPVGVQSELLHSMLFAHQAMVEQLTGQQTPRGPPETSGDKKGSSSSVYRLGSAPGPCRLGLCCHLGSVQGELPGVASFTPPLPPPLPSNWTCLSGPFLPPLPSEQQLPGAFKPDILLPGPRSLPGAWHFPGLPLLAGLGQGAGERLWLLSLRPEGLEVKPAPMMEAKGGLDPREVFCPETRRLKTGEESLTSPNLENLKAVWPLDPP
# Method in brief: as §1
# ETS2 = target: T10, ETS2 (Homo sapiens, UniProt P15036 1-469)
# T10 sequence: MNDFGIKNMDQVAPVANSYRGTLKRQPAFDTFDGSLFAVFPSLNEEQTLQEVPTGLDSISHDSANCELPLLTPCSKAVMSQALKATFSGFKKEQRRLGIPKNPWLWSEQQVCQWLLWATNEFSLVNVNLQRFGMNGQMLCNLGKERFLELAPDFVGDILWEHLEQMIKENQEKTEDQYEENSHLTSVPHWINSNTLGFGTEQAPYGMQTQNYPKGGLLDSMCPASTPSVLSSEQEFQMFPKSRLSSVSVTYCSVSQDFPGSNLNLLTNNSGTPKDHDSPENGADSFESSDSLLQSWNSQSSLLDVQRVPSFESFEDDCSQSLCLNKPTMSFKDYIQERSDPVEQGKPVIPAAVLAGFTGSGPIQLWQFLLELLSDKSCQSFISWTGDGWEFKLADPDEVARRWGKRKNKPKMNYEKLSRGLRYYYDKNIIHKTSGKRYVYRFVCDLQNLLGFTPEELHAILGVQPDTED
# Method in brief: as §1
# SPDEF = target: T11, SPDEF (Homo sapiens, UniProt O95238 1-335)
# T11 sequence: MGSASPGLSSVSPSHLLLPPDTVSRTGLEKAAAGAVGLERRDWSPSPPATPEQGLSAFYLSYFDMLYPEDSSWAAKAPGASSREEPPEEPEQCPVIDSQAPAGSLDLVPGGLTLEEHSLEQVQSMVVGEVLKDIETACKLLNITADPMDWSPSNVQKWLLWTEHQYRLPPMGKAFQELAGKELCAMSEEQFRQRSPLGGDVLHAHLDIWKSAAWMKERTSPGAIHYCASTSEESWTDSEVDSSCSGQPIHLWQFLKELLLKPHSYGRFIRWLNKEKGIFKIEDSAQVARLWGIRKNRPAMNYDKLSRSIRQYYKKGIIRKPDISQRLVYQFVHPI
# Method in brief: as §1
# ETV7 = target: T12, ETV7 (Homo sapiens, UniProt Q9Y603 1-341)
# T12 sequence: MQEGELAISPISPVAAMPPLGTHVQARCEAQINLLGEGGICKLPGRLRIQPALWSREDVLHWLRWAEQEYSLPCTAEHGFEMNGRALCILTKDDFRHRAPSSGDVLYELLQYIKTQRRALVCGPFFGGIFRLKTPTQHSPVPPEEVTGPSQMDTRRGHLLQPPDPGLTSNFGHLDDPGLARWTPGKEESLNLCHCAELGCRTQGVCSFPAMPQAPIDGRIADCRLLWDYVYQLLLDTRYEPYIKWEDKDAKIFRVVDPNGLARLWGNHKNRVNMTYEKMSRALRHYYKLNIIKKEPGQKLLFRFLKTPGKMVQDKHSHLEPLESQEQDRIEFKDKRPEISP
# Method in brief: as §1
# ETV3 = target: T13, ETV3 (Homo sapiens, UniProt P41162-2 1-143)
# T13 sequence: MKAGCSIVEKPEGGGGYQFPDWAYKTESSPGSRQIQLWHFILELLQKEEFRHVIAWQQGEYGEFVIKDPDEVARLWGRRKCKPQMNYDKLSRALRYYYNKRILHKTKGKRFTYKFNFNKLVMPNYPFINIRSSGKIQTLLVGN
# Method in brief: as §1
sequence,measurement,setting,value
AGCGAT,binding signal,ELK1,"1.11 fold enrichment (6-mer frequency, TF over GST control)"
same,binding signal,GABPA,"1.07 fold enrichment (6-mer frequency, TF over GST control)"
same,binding signal,ERG,"1.06 fold enrichment (6-mer frequency, TF over GST control)"
same,binding signal,ELF1,"1.09 fold enrichment (6-mer frequency, TF over GST control)"
same,binding signal,EHF,"1.07 fold enrichment (6-mer frequency, TF over GST control)"
same,binding signal,SPI1,"1.07 fold enrichment (6-mer frequency, TF over GST control)"
same,binding signal,SPIB,"1.02 fold enrichment (6-mer frequency, TF over GST control)"
same,binding signal,FEV,"1.05 fold enrichment (6-mer frequency, TF over GST control)"
same,binding signal,ETV5,"1.14 fold enrichment (6-mer frequency, TF over GST control)"
same,binding signal,ELK4,"1.07 fold enrichment (6-mer frequency, TF over GST control)"
same,binding signal,ELF3,"1.2 fold enrichment (6-mer frequency, TF over GST control)"
same,binding signal,ETV1,"1.02 fold enrichment (6-mer frequency, TF over GST control)"
same,binding signal,ERF,"1.09 fold enrichment (6-mer frequency, TF over GST control)"
same,binding signal,ETV3L,"1.1 fold enrichment (6-mer frequency, TF over GST control)"
same,binding signal,ETS2,"1.09 fold enrichment (6-mer frequency, TF over GST control)"
same,binding signal,SPDEF,"1.08 fold enrichment (6-mer frequency, TF over GST control)"
same,binding signal,ETV7,"1.09 fold enrichment (6-mer frequency, TF over GST control)"
same,binding signal,ETV3,"1.02 fold enrichment (6-mer frequency, TF over GST control)"
